This passage reports inhibition results from PubChem BioAssay AID449762 (Southern Research Specialized Biocontainment Screening …, 2010).

Hit rate of the full screen: of about 330,000 compounds, about 1,900 (0.58%) were called active. Another 4% or so got no clear call; they are omitted. Only a sample is shown. Entries with a potency or affinity are not part of this list. Values without a mark were called inactive. Rule as the data show it: inconclusive = inhibition above about 70% without an active follow-up result; inactive = below that.

This assay in a line: M. tuberculosis growth inhibition, HTS (AID 449762).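 Also: bacterial growth assessed after seven days of incubation.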 The conditions noted are these: M. tuberculosis H37Rv growth inhibition, 7H9 media; at 25 µM; stronger effect = higher value.
With `CSc1ncccc1C(=O)OCC(=O)N1CCc2ccccc21`, the inhibition was -3.03%.

In the case of `O=C(OCC(=O)N1CCc2ccccc21)c1cccnc1Cl`, the inhibition is -2.8%.

Take `CC1CCCC(NC(=O)COC(=O)COc2ccc(Br)cc2)C1C` (configuration not stated): the inhibition was 10.5%.

In the case of `C/C(CCC12CC3CC(CC(C3)C1)C2)=N\NC(N)=S`, the inhibition is -13.2%.

Take `C/C(=N\NC(N)=S)C12CC3CC(CC(C3)C1)C2`: the inhibition is -3.2%.

Consider `COc1ccc(/C=C/C(=O)N(CC(C)C)C2CCS(=O)(=O)C2)cc1` (configuration not stated), for which the inhibition is 3.62%.

`O=C(NCC1CCCO1)C1CC(=O)N(C2CCCCCC2)C1` (configuration not stated): the inhibition was 5.65%.

On to `COc1ccc(NC(=O)c2ccc(-n3cccn3)nc2)cc1`, for which the inhibition is -16.3%.

With `CCOC(=O)C(C)Sc1ncc(OC)c(Sc2ccc(Cl)cc2)n1` (configuration not stated), the inhibition was 2.61%.

Consider `CCOc1ccc(NC(=O)c2ccc(OC)cc2)cc1`, for which the inhibition is -11.8%.

As for `CCOC(=O)CSc1ncc(OC)c(Sc2ccc(Cl)cc2)n1`, the inhibition is 0.98%.

On to `CC1Cc2ccccc2N1C(=O)CN(C)CC(=O)Nc1ccc(F)cc1` (configuration not stated), for which the inhibition is -2.83%.

Turning to `CC(=O)c1cccc(N(C(=O)c2ccco2)C(C(=O)NC2CCCC2)c2ccccc2F)c1` (configuration not stated), the inhibition was 3.81%.

Take `CCCCn1c(N)c(N(CCC(C)C)C(=O)C2CCN(C(=O)c3ccccc3C)CC2)c(=O)[nH]c1=O`: the inhibition is -4.26%.

As to `COc1cc(NC(=O)C2CCCN(S(=O)(=O)c3ccc4[nH]c(=O)ccc4c3)C2)cc(OC)c1` (configuration not stated), the inhibition was -0.31%.

With `NC(=O)c1cc([N+](=O)[O-])ccc1NCc1cccnc1`, the inhibition is -8.59%.

For `CCOC(=O)c1ccccc1C(=O)OCC`, the inhibition was 7.16%.

Regarding `O=C1C(Nc2ccccc2)=C(N2CCCCC2)C(=O)c2ccccc21`, the inhibition is 30.1%.

`Cc1ccc(NC2=C(N3CCCCC3)C(=O)c3ccccc3C2=O)cc1`: the inhibition was -7.72%.

On to `Cc1ccc(CN(C(=O)c2ccco2)C2CCS(=O)(=O)C2)cc1` (configuration not stated), for which the inhibition is -3.45%.

For the compound `CCCN1C(=O)C2(OCCO2)c2cc(Cl)ccc21`, the inhibition is 3.45%.

Regarding `CN(C)c1ccc(N=Nc2ccccc2C(=O)OCC(=O)N2CCCCCC2)cc1`, the inhibition is 11.9%.

With `COC(=O)c1ccccc1NC(=O)COC(=O)c1ccccc1N=Nc1ccc(N(C)C)cc1`, the inhibition is 5.14%.

Consider `Clc1ccc(-c2cn3c(n2)SCC3)cc1`, for which the inhibition is 9.61%.

In the case of `CCSc1ncc(/C=N/Nc2ccc([N+](=O)[O-])cc2)n1C`, the inhibition was -1.1%.

Regarding `CCSc1ncc(/C=N/Nc2ccc(F)cc2)n1C`, the inhibition was -4.38%.

With `Cc1cc(C(=O)NNC(=O)c2cccc(C(F)(F)F)c2)no1`, the inhibition is -7.27%.

As to `CCOc1ccc(C(=O)NC(C)(C)CC)cc1`, the inhibition was 26.1%.

With `CCOc1ccc(C(=O)CCN2CCCCC2)cc1`, the inhibition was 42.5%.

As for `CCCOc1ccc(C(=O)CCN2CCCCC2)cc1`, the inhibition is 23.5%.

Turning to `Cc1ccc(-c2nc(S(=O)(=O)c3ccc(C)cc3)c(SCC(=O)NCC3CCCO3)o2)cc1` (configuration not stated), the inhibition is 8.98%.

Take `CC(=O)c1ccc(NC(=O)CCc2nc3sc4c(c3c(=O)[nH]2)CCCC4)cc1`: the inhibition is 16.8%.

In the case of `CCn1cc(Br)c(C(=O)NC(=S)Nc2ccc(C(=O)OC)cc2)n1`, the inhibition was 9.85%.

For the compound `COc1ccc(NC(=S)NC(=O)c2cncc(Br)c2)cc1`, the inhibition is -11.5%.

Take `CC(C)OC(=O)c1ccc(NC(=O)c2cncc(Br)c2)cc1`: the inhibition was 33%.

With `CCn1cc(Br)c(C(=O)Nc2ccc(OC)cc2)n1`, the inhibition was -0.58%.

Turning to `CN1CCN(CCc2nc3cc(NC(=O)c4ccco4)ccc3n2C)CC1`, the inhibition is 3.05%.

On to `O=S(=O)(NCCc1cn2ccccc2n1)c1ccc(F)c(C(F)(F)F)c1`, for which the inhibition is -2.32%.

Consider `CCCOc1ccc(OCCn2nc(C(=O)O)c3ccccc3c2=O)cc1`, for which the inhibition was 1.16%.

Turning to `O=c1[nH]c(=O)n(Cc2ccc(Oc3ccccc3)cc2)cc1Br`, the inhibition was 2.82%.

Consider `CCc1nnc(NC(=O)CN2CCN(c3ccccc3F)CC2)s1`, for which the inhibition is 5.55%.

With `CC(C)C(=O)NNC(=O)CN1CCN(c2nc(-c3ccccc3)cs2)CC1`, the inhibition is -10.4%.

Consider `CC(=O)Nc1cccc(C(=O)N2CCN(Cc3ccccc3)CC2)c1`, for which the inhibition was -9.84%.

`COc1ccc(C(CC(=O)c2ccc(C)cc2)Nc2ccc([N+](=O)[O-])cc2)cc1` (configuration not stated): the inhibition is 14.3%.

`Cc1ccc(NCC(=O)c2ccc([N+](=O)[O-])cc2)cc1`: the inhibition is 8.11%.

As to `CC(C)CC(=O)NC(Nc1ccc([N+](=O)[O-])cc1)C(Cl)(Cl)Cl` (configuration not stated), the inhibition was 4.27%.

As to `CC(=O)NC(CC(=O)c1ccc([N+](=O)[O-])cc1)C(Cl)(Cl)Cl` (configuration not stated), the inhibition is 13.4%.

As to `OC(COc1ccc(Br)cc1)Cn1ccnc1` (configuration not stated), the inhibition is -0.05%.

For `O=C(NN1CCOCC1)c1ccc(Cl)s1`, the inhibition was -0.84%.

With `O=C(COC(=O)C1CCC1)Nc1ncc(Cl)cc1Cl`, the inhibition was -10.9%.

For the compound `COc1ccc(N2CCN(c3ccc(NC(=O)C4CCCCC4)cc3C#N)CC2)cc1`, the inhibition is 7.01%.

As to `Cc1cc(C)nc(Nc2ncn[nH]2)n1`, the inhibition is 6.87%.

Take `Clc1ccc(CNc2ccc(CNc3ncn[nH]3)cc2)cc1`: the inhibition is 2.69%.

In the case of `CC1C(=O)N2CCCc3cc(NC(=O)C(=O)NCCc4ccc(F)cc4)cc1c32` (configuration not stated), the inhibition is 39.4%.

On to `CC(C)c1nnc(NC(=O)CCC(=O)N2CCN(c3ccc(F)cc3)CC2)s1`, for which the inhibition is 6.66%.

As to `CC(C)c1nnc(NC(=O)CCC(=O)N2CCN(c3cccc(Cl)c3)CC2)s1`, the inhibition was 25.5%.

With `Cc1[nH]ncc1N=Cc1ccc([N+](=O)[O-])cc1`, the inhibition is 1.43%.

Turning to `CCOc1ccc(C(=O)CCC(=O)NCC(=O)Nc2c(C)cccc2C)cc1`, the inhibition is 3.97%.

As for `O=C1CSC2(C(=O)N3CCCc4cccc2c43)N1c1cccc(C(F)(F)F)c1` (configuration not stated), the inhibition is -2.03%.

Consider `O=S(=O)(c1ccc(N2CC=C(c3ccccc3)CC2)nc1)N1CCCC1`, for which the inhibition was -10.8%.

As for `N=C1C(c2nc3ccccc3s2)=C(O)CN1NC(=O)c1c[nH]c2ccccc12`, the inhibition was -0.06%.

As for `N=C1C(c2nc3ccccc3[nH]2)=C(O)CN1NC(=O)COc1cccc(F)c1`, the inhibition was -2.89%.

On to `CCN(CC)S(=O)(=O)c1ccc2c(c1)N(CC(=O)N1CCCC1)C(=O)CO2`, for which the inhibition is -1.21%.

Consider `O=c1oc2ccccc2cc1-c1nc(-c2ccccc2)no1`, for which the inhibition is 23.8%.

On to `Cc1cccc(-c2noc(-c3cc4ccccc4oc3=O)n2)c1`, for which the inhibition was -1.72%.

Take `COC(=O)c1cn(-c2ccccc2)nc1-c1ccc(OC)c(OC)c1`: the inhibition was 3.81%.

For `CC(C)Oc1ccc(C(=O)Nc2ccc(N3CCN(C(=O)c4ccco4)CC3)cc2)cc1`, the inhibition was 0.01%.

In the case of `O=C(Nc1ccc(OCc2ccccc2)cc1)c1cccs1`, the inhibition is -4.87%.

Regarding `Cc1cccc(Nc2nc(N)c([N+](=O)[O-])c(N3CCCC(C)C3)n2)c1` (configuration not stated), the inhibition was 10.2%.

On to `Cc1ccc(Nc2nc(N)c([N+](=O)[O-])c(N3CCC(C)CC3)n2)cc1C`, for which the inhibition is -4.24%.

For the compound `CC(NC(=O)c1cccnc1)C(c1cccs1)N1CCN(c2ccccc2F)CC1` (configuration not stated), the inhibition was -3.95%.

On to `O=Cc1ccc(Oc2ccc(F)cc2)nc1`, for which the inhibition was 0.87%.

Consider `CC(C)(C)c1ccc(Oc2ccc(N)cn2)cc1`, for which the inhibition is 14.1%.

On to `O=C(NCc1ccccc1Cl)c1cnc2n(c1=O)CCS2`, for which the inhibition is -6.04%.

On to `Cn1cccc1/C=C1/C(=O)NC(=O)N(Cc2ccc(F)cc2)C1=O`, for which the inhibition was 11.8%.

Turning to `Cn1cccc1/C=C1\C(=O)NC(=O)N(Cc2ccccc2)C1=O`, the inhibition was 3.31%.

As to `N=C1C(c2nc3ccccc3s2)=C(O)CN1C1CCCCC1`, the inhibition is 8.1%.

Regarding `COC(=O)c1cc(NC(=O)CN(C)C2CCS(=O)(=O)C2)cc(C(=O)OC)c1` (configuration not stated), the inhibition is -0.88%.

Take `COc1cc(N/N=C(\C)c2ccc(O)c(C)c2)nc(-c2ccccc2)n1`: the inhibition was 40.1%.

`C/C(=N\Nc1nc(C)cc(-c2ccccc2)n1)c1ccccc1`: the inhibition was 9.83%.

With `CC(=O)CC(=O)NC(=NC1CCCCC1)Nc1nc(C)cc(C)n1`, the inhibition was 43.2%.

With `Cc1ccc(-n2cccc2C(=O)NS(=O)(=O)c2ccc(C)cc2)cc1`, the inhibition was -6.77%.

As for `CN(C)P(=NC(=S)c1cccn1C)(N(C)C)N(C)C`, the inhibition was 0.74%.

`C#CC(=O)CCC1CCCN1C(=O)OC(C)(C)C` (configuration not stated): the inhibition was 5.07%.

Take `Cc1ccc(S(=O)(=O)N2CCOCC2)cc1NC(=O)COC(=O)C1(C)CC1(Cl)Cl` (configuration not stated): the inhibition was 11.2%.

As to `Cc1cc(=O)n2ccsc2n1`, the inhibition is 0.36%.

On to `Cc1ccn2c(=O)cc(C)nc2c1`, for which the inhibition is -4.1%.

Consider `CCOC(=O)c1cnn(CCOC(=O)c2ccc(F)cc2)c1NC(=O)c1ccc(F)cc1`, for which the inhibition was 0.06%.

Turning to `CC(=O)OCn1ncc(N2CCOCC2)c(Br)c1=O`, the inhibition is -0.34%.

For `COc1cc(OC)cc(C(=O)NC2CCCN(Cc3ccc(Cl)cc3)C2)c1` (configuration not stated), the inhibition was 7.21%.

Consider `Cc1nnc(SCC(=O)NC(=O)NC(C)(C)C)n1N`, for which the inhibition was 4.56%.

Regarding `CC1(C)Cc2c(C#N)c(N3CCOCC3)nc(Cc3ccccc3)c2CO1`, the inhibition is 1.75%.

`CCc1nc(N2CCN(C(=O)c3ccccc3)CC2)c(C#N)c2c1COC(C)(C)C2`: the inhibition is 15.8%.

On to `COc1ccc(Cn2c(=O)[nH]c3cc(C(=O)NCCCN4CCCCC4)ccc3c2=O)cc1`, for which the inhibition was -8.19%.

On to `CCC1Nc2ncnc(N3CCN(c4ccccn4)CC3)c2N(Cc2ccc(Cl)cc2)C1=O` (configuration not stated), for which the inhibition is 8.22%.

`O=C1CC(=C(c2ccccc2)c2ccccc2)C(=O)N1CCCN1CCN(c2cccc(Cl)c2)CC1`: the inhibition was 59.9%.

With `Cc1ccccc1N1CCN(CCCN2C(=O)CC(=C(c3ccccc3)c3ccccc3)C2=O)CC1`, the inhibition was 7.38%.
